Hits are enriched below; roughly 3.4% of the tested compounds scored in any of these assays.
PGC1a acetyl inh: inhibitors of PGC1a acetylation signal, primary screen, cell-based, U2OS, AlphaScreen, inhibitor mode | AlphaScreen anti-acetyl-lysine; with virally co-expressed GCN5 acetyltransferase | inhibition, % at 15.6 µM | 0.17% of 350,000 active;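 active means every replicate shows inhibition of at least 40%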;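 further: 0% = neutral control wells and 100% = positive control wells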
SIRT5 block: SIRT5 desuccinylase inhibitors, primary screen, biochemical, fluorescence imaging, single point, set 5 | NAD-dependent protein deacylase sirtuin-5, mitochondrial (Homo sapiens), Q9NXA8 | Purified SirT5, succinyl-peptide AMC, trypsin-coupled fluorescence | inhibition, % at 15 µM | 1.1% of 330,000 active | AID 652115, 2013; in the data active means inhibition above about 15%
Target sequence (Q9NXA8 whole entry, looked up): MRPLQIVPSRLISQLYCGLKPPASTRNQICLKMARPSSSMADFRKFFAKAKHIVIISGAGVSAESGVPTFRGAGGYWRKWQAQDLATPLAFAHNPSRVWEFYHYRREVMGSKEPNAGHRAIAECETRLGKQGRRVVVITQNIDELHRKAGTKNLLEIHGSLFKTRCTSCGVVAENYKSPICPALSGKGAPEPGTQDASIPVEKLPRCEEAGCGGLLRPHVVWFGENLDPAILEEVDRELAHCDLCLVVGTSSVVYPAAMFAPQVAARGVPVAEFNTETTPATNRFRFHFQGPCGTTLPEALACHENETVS
LGR2 antag: inhibitors of bursicon-induced LGR2 CRE-luciferase signal, primary screen, cell-based, HEK293, CRE-luciferase reporter, bursicon stimulation; bursicon-stimulated, 4 h; inhibition, % at 9.99 µM; 0.35% of 380,000 active; AID 720647, 2013;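 active means drop in luminescence signal, shown as inhibition above about 50% in the replicate tests, limit read from the data, passing the limit was not always enough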;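 further: agonist challenge used bursicon conditioned medium at about half maximal strength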
EWS-Fli inh: EWS/Fli-driven NR0B1 reporter inhibitors, primary screen, A673 cells, NR0B1 luciferase, luminescence, MLPCN library | viability-normalised | inhibition, % at 12.6 µM | AID 651661, 2012 | 0.67% of 350,000 active;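 active means mean inhibition of at least 50% after viability correction, with every replicate also passing that limit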;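 further: firefly luciferase signal divided by Alamar Blue viability fluorescence both relative to DMSO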
rRNA inh HTS: reduced GFP signal of wild-type E. coli, primary screen, bacterial rRNA inhibitor project, GFP/RFP fluorescence, OD600, single point | E. coli WT GFP vs humanized-ribosome RFP mutants, 24 h; hits give low values; DMSO median 0, no signal -100 | GFP signal change (wild-type ribosome), % (test concentration not listed) | 1.6% of 350,000 active;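 active means significant combined selectivity score with lowered wild-type GFP, culture density cut under 30%, mutant RFP and density less affected; inactive means any of these conditions unmet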
PAX8 reporter: inhibitors of PAX8-driven TPO luciferase reporter, primary screen, RMG-I cells, single concentration; SteadyGlo, 24 h; inhibition, % at 12.6 µM; 1.2% of 360,000 active;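 active means mean replicate inhibition at least 60% with every replicate also reaching 60%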;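 further: luciferase light reporting Pax8 driven TPO promoter activity; plate controls were median of neutral control wells for no effect and mitoxantrone controls for full effect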
* = called active by the depositor; . = no result shown.

SMILES	PGC1a acetyl inh	SIRT5 block	LGR2 antag	EWS-Fli inh	rRNA inh HTS	PAX8 reporter
CC(C)NC(=O)N(C)C[C@@H]1OCCCC[C@H](C)Oc2ccc(NC(=O)CCC(F)(F)F)cc2C(=O)N([C@@H](C)CO)C[C@H]1C	-11.6	1.1	7.5	.	0.7	6.1
Cc1cc(C)n(-c2nnc(C)n2/N=C/c2ccccc2F)n1	5.1	.	.	.	.	-15.4
NC(N)=N/N=C/c1ccc(Cl)c(Cl)c1	-1.5	2.0	63.5*	3.8	-28.5	-1.5
C[C@@H]1CN([C@H](C)CO)C(=O)c2cccc(NC(=O)Nc3ccccc3)c2O[C@H]1CN(C)S(=O)(=O)c1ccc(Cl)cc1	-4.3	-1.4	6.3	-1.7	-0.4	-1.0
CN(C)c1ccc(C=C2C=C(c3ccccc3)OC2=O)cc1	0.9	.	-33.9	-21.4	0.5	-33.8
O=C(C[C@@H]1C[C@H]2c3cc(NC(=O)c4ccc5c(c4)OCO5)ccc3O[C@H]2[C@@H](CO)O1)NCc1cccc(F)c1	-10.2	-1.2	-6.2	-11.0	-0.5	-37.2
COc1ccc(C(=O)Nc2ccc(C)cc2C(=O)c2ccccc2)cc1	.	-2.2	2.0	1.7	-18.6*	-2.3
O=C(CCCSc1nc2ccccc2[nH]1)NC(c1ccccc1)c1ccccc1	.	.	-7.2	13.3	-39.9*	29.7
CCCCCCCCN1C(=O)[C@H](CC(=O)NCCCOC)C[C@@]2(C(=O)OC)CCCCC=C12	.	-0.2	11.4	9.2	-11.7	5.9
COc1ccc(NC(=O)COC(=O)Cc2coc3cc(OC)ccc23)c(OC)c1	3.2	-4.4	-12.0	-8.9	-33.9*	-5.2
NC1=NN=C(c2ccc3c(c2)OCCO3)CS1	3.8	15.1*	34.1	35.9	0.0	-11.3
c1ccc2sc(NN=C3CCCCCC3)nc2c1	-10.5	-2.8	55.4*	46.3	-62.5	-57.2
CC1(C)CN(O)CCN1O	.	2.3	-2.8	73.4*	18.1	17.2
CC(C)OCCCNC(=O)c1cccc(NC(=O)c2ccccc2)c1	8.1	-3.8	-2.7	-0.8	1.3	126.5*
COC(=O)C1=C(C)N(Cc2cccc(C(F)(F)F)c2)C(=NCc2ccc(C(F)(F)F)cc2)NC1c1ccc(F)cc1 (stereo not given)	.	-0.9	5.7	48.3	-39.1	36.1
CCN1C(=O)CCN(C2CCCC2)c2nc(Nc3ccc(C(=O)NC4CCN(C)CC4)cc3OC)ncc21	.	.	-0.9	61.9*	-12.3	-106.2
CC(C)Cc1ccc(CN2CC[C@@H](NS(=O)(=O)c3ccccc3)C2)cc1	3.9	-2.2*	.	-0.7	.	1.5
COc1ccc(-c2cc(NC=O)c3ncc(-c4cccc(C(C)=O)c4)n3c2)cc1	6.1	.	-6.0	7.6	-2.8	24.4
CCOC(=O)c1c(NC(=O)CN2CCCCC2)sc2c1CCN(C(=O)OCC)C2	.	0.4	20.1	13.3	-38.3*	.
C[C@H](CO)N1C[C@H](C)[C@@H](CN(C)Cc2ccc(C(F)(F)F)cc2)Oc2ccc(NS(C)(=O)=O)cc2CC1=O	-14.8	16.5*	-17.8	-0.6	-21.0	2.1
O=C(CN1C(=O)NC2(CCc3ccccc32)C1=O)c1ccc(Br)cc1 (stereo not given)	-78.2	1.5	-18.5	-2.7	-24.4	0.1
N#Cc1c(N)nc(SCc2ccccc2)c(C#N)c1-c1ccco1	0.0	3.1	-17.4	-5.7	-43.0*	.
COc1ccc(CCN2C(=O)CSC2=S)cc1OC	.	-3.4	5.6	22.2	4.0	90.3*
O=C(C[C@H]1CC[C@@H]2[C@H](COC[C@H](O)CN2C(=O)c2ccc(F)cc2)O1)Nc1nccs1	-3.4	-3.0	10.8	-5.3	2.7	-10.2
CC1CCCCC1NC(=O)c1cc2c(=O)n3ccccc3nc2n1C (stereo not given)	.	-74.1	-15.6	-66.9	4.3	-17.9
O=C(CCC1CCCN(C(=O)c2cc(C3CC3)[nH]n2)C1)N1CCN(c2ccccn2)CC1 (stereo not given)	97.8*	1.2	-5.4	7.4	1.7	7.9
C[C@H]1CN([C@@H](C)CO)C(=O)Cc2cc(NC(=O)Nc3ccc4c(c3)OCO4)ccc2O[C@@H]1CN(C)C(=O)Nc1cccc2ccccc12	11.7	2.9	-8.4	-3.7	3.1	-7.5

From PubChem
